Data as given in PubChem BioAssay (NCI).
The panel holds about 83,000 compounds, 20% with a hit somewhere; the sample as a whole holds those more often.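 Negative percent growth values reflect cell death: -40 means 40% of the cells present at the start died, and -100 means all died.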 The source made the active and inactive calls. The calls were made as follows: active = growth percent below 10; inactive = the rest.

Experiments:
Experiment in all cases: NCI-60 one-dose screen, 48 h (100 = growth as untreated, 0 = no growth, -100 = all killed)
Conditions in all cases: 10 µM unless noted
[1] = tested on: HCT-15 colon
[2] = tested on: HT29 colon
[3] = tested on: SNB-75 CNS
[4] = tested on: SNB-19 CNS
[5] = tested on: U251 CNS
[6] = tested on: PC-3 prostate
[7] = tested on: SK-MEL-5 melanoma
[8] = tested on: UACC-62 melanoma
[9] = tested on: LOX IMVI melanoma
[10] = tested on: SK-MEL-28 melanoma
[11] = tested on: SK-MEL-2 melanoma
[12] = tested on: EKVX NSCLC
[13] = tested on: SN12C renal
[14] = tested on: UO-31 renal
[15] = tested on: TK-10 renal
[16] = tested on: ACHN renal
[17] = tested on: A498 renal
[18] = tested on: CCRF-CEM leukemia
[19] = tested on: MOLT-4 leukemia
[20] = tested on: CAKI-1 renal

Measured: growth

Cc1ccc(S(=O)(=O)OC[C@]23CCC(C)(C)C[C@H]2C2=CC[C@@H]4[C@@]5(C)CCCNC(C)(C)[C@@H]5CC[C@@]4(C)[C@]2(C)CC3)cc1
active: [1] -50.9% | [2] -59.3% | [5] -81.1% | [9] -87.7%
inactive: [3] 86.4% | [4] 85.7% | [6] 53.9% | [7] 91.5% | [8] 89.7% | [10] 99.8% | [11] 102% | [12] 83% | [13] 46.4% | [14] 60.2% | [15] 73% | [16] 48.6% | [17] 95.4% | [18] 34.5% | [19] 12.9%

N#Cc1ccc(O)c(C2=NCC(c3ccc(-c4ccccc4)cc3)O2)c1 (stereo unspecified)
inactive: [1] 24.6% | [2] 18.1% | [3] 26.2% | [4] 18% | [6] 25.5% | [9] 11.8% | [10] 23.7% | [12] 15.6% | [13] 29.8% | [15] 12.4% | [16] 11.6% | [18] 11.6%
active: [5] 4.51% | [7] 3.96% | [8] -5.35% | [11] -4.74% | [14] 1.37% | [20] 3.1% | [19] 0.755%

CCOC(=O)c1cnn(CC(C)O)c1NC(=O)NCc1ccccc1C(F)(F)F (stereo unspecified)
inactive: [1] 101% | [2] 82.1% | [3] 93.6% | [4] 103% | [5] 101% | [6] 107% | [7] 102% | [8] 91.8% | [9] 100% | [10] 103% | [11] 76.6% | [12] 98.1% | [13] 99% | [14] 87.1% | [15] 80.9% | [16] 98.3% | [17] 108% | [18] 114% | [19] 76%

C=C1C(=O)O[C@@H]2C3C(=C(C)CC[C@@H]12)CC1O[C@]13C (stereo partly specified)
inactive: [1] 50.4% [6.75 µM] | [2] 85.5% [6.75 µM] | [3] 86.1% [6.75 µM] | [4] 92.8% [6.75 µM] | [5] 90.3% [6.75 µM] | [6] 85.2% [6.75 µM] | [7] 55.6% [6.75 µM] | [8] 74.6% [6.75 µM] | [9] 51.8% [6.75 µM] | [10] 90.4% [6.75 µM] | [11] 90.4% [6.75 µM] | [12] 91.5% [6.75 µM] | [13] 86.6% [6.75 µM] | [14] 54.5% [6.75 µM] | [15] 40.5% [6.75 µM] | [16] 73.2% [6.75 µM] | [20] 90.1% [6.75 µM] | [18] 23.2% [6.75 µM] | [19] 84% [6.75 µM]

CS(=O)(=O)Nc1cc(-c2ccc3ncnc(Nc4ccc(F)c(Cl)c4)c3c2)ccc1Cl
active: [17] 6.7%
inactive: [1] 41.3% | [2] 34.8% | [3] 30.5% | [4] 57.6% | [5] 42.4% | [6] 36.8% | [7] 28.8% | [8] 53.8% | [9] 37.9% | [10] 57.1% | [11] 62.5% | [12] 20.9% | [13] 52.7% | [14] 36.5% | [15] 17.3% | [16] 27.2% | [19] 40.2%

CC(C)Cc1nc(Nc2ccccc2)[nH]c(=O)c1C#N
inactive: [1] 60.5% | [2] 51.7% | [3] 62.4% | [4] 54.8% | [5] 55.8% | [6] 38% | [7] 48.7% | [8] 19.5% | [9] 48.7% | [10] 55.9% | [11] 40.5% | [12] 59.4% | [13] 52.8% | [14] 14% | [15] 82% | [16] 57.5% | [17] 19.4% | [18] 60.2%

CC1=C2CC/C(C)=C/CC[C@]3(C)O[C@H]3CC/C(C)=C/[C@H]2OC1
inactive: [1] 97.9% | [2] 94.7% | [3] 86.6% | [4] 98.5% | [5] 94.7% | [6] 87.5% | [7] 108% | [8] 92.1% | [9] 101% | [10] 96.5% | [11] 92.6% | [12] 103% | [13] 95.5% | [14] 84.7% | [15] 100% | [16] 90.9% | [17] 97% | [18] 84.9% | [19] 86.5%

COc1ccc(/C=N/Nc2c3ccccc3nc3ccccc23)cc1
inactive: [1] 92.6% | [2] 93.9% | [3] 93.4% | [4] 92.4% | [5] 93.4% | [6] 83.1% | [7] 90.4% | [8] 91.1% | [9] 92.9% | [10] 108% | [11] 82.2% | [12] 86.9% | [13] 91% | [14] 76.1% | [15] 107% | [16] 98.9% | [17] 69.6% | [18] 90.8% | [19] 90.3%

Cc1nc([P+](c2ccccc2)(c2ccccc2)c2ccccc2)c(N2CCCCC2)o1
inactive: [1] 103% | [2] 14.1% | [3] 37.9% | [4] 18.7% | [5] 16.6% | [6] 15.3% | [8] 25.3% | [9] 24.5% | [10] 34.3% | [11] 41.2% | [12] 63.4% | [13] 35% | [14] 97% | [15] 53.6% | [16] 87.6% | [17] 34.6% | [18] 21.2% | [19] 28.8%
active: [7] -32.3%

O=CN1N=C(c2cccc(Nc3ccnc4cc(Cl)ccc34)c2)CC1c1ccc(Cl)cc1 (stereo unspecified)
active: [2] -24.8% | [3] -17.4% | [11] 9.56%
inactive: [1] 29.5% | [4] 49% | [5] 18.9% | [6] 23.1% | [7] 12.7% | [8] 32.4% | [9] 24.2% | [10] 52.7% | [12] 49.1% | [13] 34.1% | [14] 22.7% | [15] 45% | [16] 45.5% | [17] 11.4% | [18] 12.2% | [19] 13.7%

COc1ccc(/C=C/C(c2cc(OC)c(OC)c(OC)c2)n2cncn2)cc1O (stereo unspecified)
inactive: [1] 16.5% | [2] 41% | [3] 41% | [4] 34.2% | [5] 20.7% | [6] 23.5% | [7] 23.9% | [8] 37.5% | [9] 50.9% | [10] 59.1% | [11] 18.2% | [12] 59.4% | [13] 49.6% | [14] 54.2% | [16] 63.1% | [20] 34.5% | [17] 19.8%
active: [18] 6.31%

O=C(CSc1nnnn1-c1ccccc1)Nc1ccc(Oc2ccccc2)cc1
inactive: [1] 97.4% | [2] 108% | [3] 101% | [4] 98.8% | [5] 101% | [6] 96.1% | [7] 103% | [8] 82.3% | [9] 104% | [10] 100% | [11] 81% | [12] 100% | [13] 88.4% | [14] 77.2% | [15] 119% | [16] 99.7% | [17] 103% | [18] 114% | [19] 91.7%

CCOC(=O)C1=C(CCl)N(C)C(=O)NC1c1ccc2c(c1)OCO2 (stereo unspecified)
inactive: [1] 34.4% | [2] 38.7% | [3] 28.8% | [4] 84.5% | [5] 68% | [6] 36.8% | [7] 81.9% | [8] 73.2% | [9] 40.9% | [10] 79% | [11] 58.8% | [12] 71.9% | [13] 58.6% | [14] 69.5% | [15] 45.2% | [16] 49.5% | [17] 55.8% | [18] 12% | [19] 53.2%

CCN(CC)CCOc1ccc2ccc(=O)oc2c1
inactive: [1] 104% | [2] 102% | [3] 107% | [4] 98.5% | [5] 101% | [6] 21.3% | [7] 102% | [8] 94.8% | [9] 101% | [10] 99.6% | [11] 103% | [12] 105% | [13] 100% | [14] 82.9% | [16] 97% | [20] 90.9% | [17] 98.5%
active: [18] 3.66% | [19] 4.48%

COC(=O)c1ccc2cc(OC)c(OC)cc2c1
inactive: [1] 100% | [2] 90.7% | [3] 97.8% | [4] 99.5% | [5] 95.7% | [6] 92.1% | [7] 108% | [8] 104% | [9] 109% | [10] 102% | [11] 134% | [13] 104% | [14] 100% | [15] 103% | [16] 106% | [20] 91.6% | [17] 75.4% | [18] 91% | [19] 85.8%

CCOC(=O)C/C(=N\Nc1cc(=O)[nH]c2ccc(C)cc12)C(=O)OCC
active: [18] -57.2%
inactive: [1] 103% | [2] 112% | [3] 94.7% | [4] 97.8% | [5] 103% | [6] 91.4% | [7] 96.8% | [8] 91.1% | [9] 102% | [10] 99.3% | [11] 108% | [13] 101% | [14] 86.7% | [15] 101% | [16] 99% | [20] 94.6% | [17] 112% | [19] 18.3%
